A selection: hits, their analogues and other compounds. The true share with any hit is near 19%.
Pf growth 96h: Primary qHTS for delayed death inhibitors of the malarial parasite plastid, 96 hour incubation. 320,000 tested, 6.9% active. Potency, µM (doses to about 28.7 µM), for the others: at the highest dose activity change, negative = inhibition, most hits filed as inhibitors. P. falciparum luciferase reporter growth, 96 h; also: potency is read from the fitted curve at half-maximal effect; % is scaled to controls: 0 for no effect and ±100 for the full control effect
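Erythrocytes infected with luciferase-expressing P. falciparum were dispensed at 2% hematocrit and 0.05% parasitemia (final), then incubated with compounds 96 hours at 37 C in 5% CO2. Luminescence after detection reagent addition reported growth.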
Pf growth 48h: Primary qHTS for delayed death inhibitors of the malarial parasite plastid, 48 hour incubation; P. falciparum luciferase growth in erythrocytes, 48 h; Potency, µM (doses to about 28.7 µM), inactives show at the highest dose activity change, negative = inhibition, usual class: inhibitors; 310,000 tested, 5.9% active; also: potency is read from the fitted curve at half-maximal effect; % is scaled to controls: 0 for no effect and ±100 for the full control effect
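Here the parasites carry a stable luciferase gene and grow inside erythrocytes in Albumax-based RPMI medium with compound for one erythrocytic cycle. Activity is scored as loss of luminescent signal.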
CHX counter: Cycloheximide Counterscreen for Small Molecule Inhibitors of Shiga Toxin | AID 2314, 2010 | cell reporter, cycloheximide protein synthesis inhibition counterscreen | 300,000 tested, 12% active | max response, %; in the data active = max response mostly above about 13%, no sharp cut-off; inactive = mostly below about 14%; also: read at 38.3 µM for the half of the compounds with a filed dose; 0% is about no effect
MARV entry inh: qHTS for inhibitors of binding or entry into cells for Marburg Virus | 300,000 tested, 1.8% active | Marburg virus pseudotyped entry inhibition, cell reporter | Potency, µM (doses to about 37.8 µM), inactives show top-dose activity change, negative = inhibition, most hits filed as inhibitors; calls by dose curve; tested in HEK293 cells; also: potency is read from the fitted curve at half-maximal effect; % is scaled to controls: 0 for no effect and ±100 for the full control effect
LASV entry inh: qHTS for Inhibitors of binding or entry into cells for Lassa Virus; 300,000 tested, 1.2% active; Potency, µM (top dose mostly 37.9 µM), without a hit: at the top dose activity change, negative = inhibition, hits mostly inhibitors; Lassa virus pseudotype entry inhibition, cell reporter; calls by dose curve; tested in HEK293 cells; also: potency is read from the fitted curve at half-maximal effect; % is scaled to controls: 0 for no effect and ±100 for the full control effect; nearly all actives have a fitted effect of over 50% in size
Shiga toxin inh: A qHTS for Small Molecule Inhibitors of Shiga Toxin; Vero cells, Shiga toxin protein synthesis inhibition reporter; inhibition, % at 38.7 µM; 290,000 tested, 9.2% active; AID 2315, 2010; in the data active = inhibition mostly above about 28%, no sharp cut-off; inactive = mostly below about 43%; also: 0% is about no effect
* = called active by the depositor; i = inactive; ? = inconclusive; nt = not tested or not shown; + = active, no number; [ ] = another dose, or the depositor's remark. Unless noted, calls follow the shape of the dose curve; as a rule, active = well fitted inhibition curve with a large enough effect; inconclusive = small, poorly fitted or top-dose-only effect, or another doubt; inactive = no such curve, though single readings can be large or run the other way.

SMILES	Pf growth 96h	Pf growth 48h	CHX counter	MARV entry inh	LASV entry inh	Shiga toxin inh
COc1ccccc1-c1cc(C(=O)NC2CCCC2)no1	228%	28%	16*	?	?	71*
Cc1cc(C(=O)CCC(=O)Nc2ncccc2C)c(C)s1	?	-20%	nt	-12%	-1%	nt
Cc1ccc2c(c1)N(CCC(=O)N1CCC3(CC1)OCCO3)C(=O)C(C)O2 (stereo not given)	-5%	21%	-1	-3%	6%	-5
O=C(OCc1cc(=O)c(OC(=O)c2ccccc2)co1)c1ccccc1	nt	nt	nt	-2%	1%	nt
CCCCC(c1nnnn1CS(=O)(=O)c1ccc(C)cc1)N1CCN(c2ccccc2)CC1 (stereo not given)	nt	13µM*	-2	14µM*	?	-14
C/C(=N\NC(=O)c1ccc(Cl)c(Cl)c1)c1ccc(Br)s1	10%	-18%	-1	?	?	-2
c1csc(C2C3=C(Nc4ncnn42)c2ccccc2OC3)c1 (stereo not given)	13µM*	?	-3	18%[46.1 µM]	-14%	-22
O=C(CSc1ncccn1)NCc1ccccc1Cl	0%	107%	50*	?	61%[14.3 µM]	68*
CS(=O)CCC(NS(=O)(=O)c1ccccc1)C(=O)O (stereo not given)	9.3µM*	?	-2	8%	11%	-6
Cn1c(=O)c2c(ncn2CC(=O)OCC(=O)NC2CCCc3ccccc32)n(C)c1=O (stereo not given)	?	33%	-1	34%	-3%	-4
CCCC[n+]1ccn(-c2nc3ccccc3nc2[N-]S(=O)(=O)c2ccccc2)c1	15µM*	nt	-4	16%	?	12
Cc1ccc(C)c(Oc2cc(NN3CCCCC3)c([N+](=O)[O-])cc2[N+](=O)[O-])c1	53%	12%	-4	nt	nt	-5
CC(C)(C)c1ccc(S(=O)(=O)/C=C\C#N)cc1	nt	nt	nt	2.5µM*	nt	nt
CCN1C(=O)c2ccccc2S(=O)c2ccc(C(=O)NCc3ccccn3)cc21 (stereo not given)	-24%	3%	5	-19%	-3%	4
CCCCc1nc(C(N)=O)c2[nH]c(=O)n(-c3ccccc3F)c2n1	24%	4%	2	nt	nt	-12
CC(C)CN1CCN(Cc2cccc3nccnc23)CC1CCO (stereo not given)	16%	-9%	-1	-4%[46.1 µM]	0%	-7
O=C(CCCCCn1c(=S)[nH]c2cc3c(cc2c1=O)OCO3)N1CCN(c2ccccc2)CC1	49%	-5%	-2	nt	nt	-2
CCOc1cc(S(=O)(=O)NCCc2cccc(C)c2)c(OCC)cc1-n1cnnn1	6.6µM*	9.3µM*	5	-7%	?	-5
Cc1ccc(NC(=S)Nc2cc(C)on2)cc1	156%	118%	48*	?	4%[46.1 µM]	67*
O=C(Cn1c(=O)sc2ccccc21)OC(CCl)CCl	-1%	7%	0	10%	1%	16
Cc1ccc(NC(=O)Cc2ccc3c(c2)OCCO3)cc1S(=O)(=O)N1CCCCC1	5.2µM*	171%	12	?	?	-5
Cc1ccc(C(=O)c2sc3nc4c(cc3c2N)CCC4)cc1	?	208%	47*	23%	30%	+
CCCC(=O)Nc1cc(-c2nn(C)c(=O)c3ccccc23)ccc1N1CCCCC1	nt	nt	nt	?	-14%	nt
O=C(COC(=O)/C=C/c1ccc(F)cc1)NCc1cccs1	26%	13%	nt	nt	nt	nt
COc1ccc(CC(=O)NNC(=O)Cc2ccc(OC)cc2)cc1	-5%	10%	-2	nt	nt	15
SMILES	Pf growth 96h	Pf growth 48h	CHX counter	MARV entry inh	LASV entry inh	Shiga toxin inh
O=C(CSc1ccccn1)c1ccc2c(c1)OCO2	7%	155%	37*	?	-12%	39*
O=C(CC1CCCCC1)NCc1ccccn1	?	4%	-2	1%	-10%	2
Cc1ccc(C(=O)NCc2ccncc2)cc1S(=O)(=O)N1CCOCC1	-4%	11%	-3	26%[46.1 µM]	11%[46.1 µM]	-2
O=C(Nc1cccc(F)c1)/C(=C\c1cccnc1)NC(=O)c1cccs1	17%	17%	-1	0%	11%	-8
CCOC(=O)c1ccc(N2C(=O)c3n[nH]c(C)c3C2c2ccc(CC)cc2)cc1 (stereo not given)	nt	nt	nt	?	20%[46.1 µM]	nt
CCCCCCSc1ccc([C@@H]2[C@@H]3C(=O)N(C)C(=O)[C@@H]3[C@]3(C(=O)OC)CCCCN23)cc1OC	5.9µM*	3.3µM*	nt	nt	nt	nt
COc1cc(CNc2cc(C)ccc2C)cc(OC)c1OC	?	5.2µM*	13	-11%	0%	-10
O=Cc1cc2ccccc2nc1SCCCF	0%	?	5	8%[46.1 µM]	?	27
Clc1ccccc1COc1ccccc1-c1nnco1	-22%	-3%	-3	15%	-14%	-10
Cc1noc(C)c1CSCC(=O)Nc1cc(S(=O)(=O)N2CCCCC2)ccc1OC(C)C	?	13µM*	nt	-20%[46.1 µM]	-16%	nt
COc1ccc(-c2nnc(SCC(=O)Nc3ccc(C(=O)O)cc3)n2-c2ccc(Cl)cc2)cc1	11%	7%	8	-5%[46.1 µM]	10%[46.1 µM]	0
Cc1ccc2c(c1)C(=O)C(=O)N2CCCOc1ccccc1C	?	24%	1	nt	nt	-10
CCCCCCCCC(C)O (stereo not given)	nt	nt	-5	nt	nt	-5
COCC(C)n1c(SCc2cc(=O)n3cc(C)ccc3n2)nc2ccccc2c1=O (stereo not given)	?	?	12	5µM*	6.3µM*	-12
Cc1c(Cl)cccc1-n1c(SCC(=O)NCc2ccccc2Cl)nnc1-c1ccncc1	8.3µM*	8.3µM*	-3	-17%	15%	26
Cc1ccc(NC(=O)N2CCCC2C(=O)NCc2ccccc2Cl)cc1 (stereo not given)	2.6µM*	-10%	1	nt	nt	-7
CCCCn1c(N)c(N(CC(C)C)C(=O)c2ccc(-c3ccc([N+](=O)[O-])cc3)o2)c(=O)[nH]c1=O	?	0%	nt	29%	-8%	nt
CC(NC(=O)COc1ccc(-c2nnco2)cc1)c1ccc(Cl)cc1Cl (stereo not given)	13µM*	?	-3	-8%	-6%	-3
Cc1cc2c3c(c1C)C1(C(=O)N3C(C)(C)CC2C)C(C#N)=C(N)Oc2cc(O)ccc21 (stereo not given)	10µM*	nt	-4	?	?	-12
COc1cccc(C(=O)Nc2nnc(-c3ccccc3)s2)c1	?	-24%[0.00184 µM]	33*	-18%[46.1 µM]	?	112*
COc1ccc(C2C3=C(CC(C)(C)CC3=O)N(C)C3=C2C(=O)CC(C)(C)C3)cc1OC	13µM*	16%	2	-5%	?	10
CSCc1c(C(=O)Nc2ccc(N3CCOCC3)cc2)oc2ccccc12	-11%	nt	8	-7%	3%	-8
COc1ccc(-c2cc(-c3cc(C)ccc3O)[nH]n2)cc1	?	?	49*	?	?	80*
CC(C)C(NC(=S)Nc1ccccc1)C(=O)O (stereo not given)	?	9%	3	4%	18%	7
O=c1[nH]c(=O)n(-c2cccc3ccccc23)c(O)c1/C=N/N1CCCCC1	32%	0%	-4	?	6%	-1

Source: PubChem BioAssay (National Center for Advancing Translational Sciences (NCATS))
